Test [1] is described as follows: Quantitative High-Throughput drug screen in 47 multiple myeloma cell lines against the NCATS MIPE library collection: KMS28PE_JCRB cell viability assay (AID 1918983). Note: nearly all actives have a fitted effect of over 35% in size. A digest of the protocol:
(§1)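 qHTS format: cells plated (500/well), pin-dosed with MIPE 4.0 compounds, kept 48 h at 37 °C. Readout was CellTiter-Glo luminescence, median RLU.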

The nature of test [2]: Quantitative High-Throughput drug screen in 47 multiple myeloma cell lines against the NCATS MIPE library collection: OCIMY7_PLB cell viability assay (AID 1918987). Note: nearly all actives have a fitted effect of over 65% in size. An outline of the steps:
as §1

The nature of test [3]: Quantitative High-Throughput drug screen in 47 multiple myeloma cell lines against the NCATS MIPE library collection: OCIMY5_PLB cell viability assay (AID 1918988). Note: nearly all actives have a fitted effect of over 65% in size. A digest of the protocol:
as §1

A short description of test [4]: Quantitative High-Throughput drug screen in 47 multiple myeloma cell lines against the NCATS MIPE library collection: OPM1_PLB cell viability assay (AID 1918989). Note: nearly all actives have a fitted effect of over 40% in size. A digest of the protocol:
as §1

Test [5] can be described thus: Quantitative High-Throughput drug screen in 47 multiple myeloma cell lines against the NCATS MIPE library collection: U266_ATCC cell viability assay (AID 1919864). Note: nearly all actives have a fitted effect of over 35% in size. A digest of the protocol:
as §1

Test [6] in a line: Quantitative High-Throughput drug screen in 47 multiple myeloma cell lines against the NCATS MIPE library collection: XG1_PLB cell viability assay (AID 1919866). Note: nearly all actives have a fitted effect of over 35% in size. A digest of the protocol: as §1
The nature of test [7]: Quantitative High-Throughput drug screen in 47 multiple myeloma cell lines against the NCATS MIPE library collection: PE2_PLB cell viability assay (AID 1919869). Note: nearly all actives have a fitted effect of over 35% in size. A digest of the protocol:
as §1

Test [8] can be described thus: Quantitative High-Throughput drug screen in 47 multiple myeloma cell lines against the NCATS MIPE library collection: PCM6_Riken cell viability assay (AID 1919870). Note: nearly all actives have a fitted effect of over 30% in size. A digest of the protocol:
as §1

Test [9] in a line: Quantitative High-Throughput drug screen in 47 multiple myeloma cell lines against the NCATS MIPE library collection: OPM2_DSMZ cell viability assay (AID 1919872). Note: nearly all actives have a fitted effect of over 30% in size. An outline of the steps:
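CellTiter-Glo luminescence (ATP) after 48 h compound exposure, 37C/5% CO2; 500 cells/well; MIPE 4.0 approved/investigational drugs pinned in; DMSO = 100%, media only = 0% viability.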

The nature of test [10]: Quantitative High-Throughput drug screen in 47 multiple myeloma cell lines against the NCATS MIPE library collection: SKMM1_PLB cell viability assay (AID 1919863). Note: nearly all actives have a fitted effect of over 35% in size. The following applies: SKMM1 myeloma viability, CellTiter-Glo ATP, 48 h; viability: active compounds read low. A digest of the protocol:
as §1
On the technique in general: Cellular ATP, detected with luciferase, serves as a proxy for viable cell number.

Test [11] is described as follows: Quantitative High-Throughput drug screen in 47 multiple myeloma cell lines against the NCATS MIPE library collection: KMS11_JCRBsus cell viability assay (AID 1919873). Note: nearly all actives have a fitted effect of over 50% in size. A digest of the protocol:
as §1

Test [12] is described as follows: Quantitative High-Throughput drug screen in 47 multiple myeloma cell lines against the NCATS MIPE library collection: L363_DSMZ cell viability assay (AID 1918984). Note: nearly all actives have a fitted effect of over 40% in size. A digest of the protocol: as §1
A short description of test [13]: Quantitative High-Throughput drug screen in 47 multiple myeloma cell lines against the NCATS MIPE library collection: KMS28BM_JCRB cell viability assay (AID 1919874). Note: nearly all actives have a fitted effect of over 35% in size. An outline of the steps:
as §1

Test [14] can be described thus: Quantitative High-Throughput drug screen in 47 multiple myeloma cell lines against the NCATS MIPE library collection: XG6_PLB cell viability assay (AID 1919865). Note: nearly all actives have a fitted effect of over 40% in size. An outline of the steps: as §1
Test [15] can be described thus: Quantitative High-Throughput drug screen in 47 multiple myeloma cell lines against the NCATS MIPE library collection: KMS34_JCRB cell viability assay (AID 1918985). Note: nearly all actives have a fitted effect of over 40% in size. A digest of the protocol:
as §1

The nature of test [16]: Quantitative High-Throughput drug screen in 47 multiple myeloma cell lines against the NCATS MIPE library collection: VP6_DJ cell viability assay (AID 1919867). Note: nearly all actives have a fitted effect of over 40% in size. An outline of the steps: as §1
Test [17] in a line: Quantitative High-Throughput drug screen in 47 multiple myeloma cell lines against the NCATS MIPE library collection: RPMI8226_ATCC cell viability assay (AID 1919871). Note: nearly all actives have a fitted effect of over 30% in size. A digest of the protocol: as §1
Test [18] in a line: Quantitative High-Throughput drug screen in 47 multiple myeloma cell lines against the NCATS MIPE library collection: UTMC2_PLB cell viability assay (AID 1919868). Note: nearly all actives have a fitted effect of over 55% in size. The following applies: CellTiter-Glo ATP luminescence, 48 h; viability (% of DMSO control): at 45.8 µM (top of the series). A digest of the protocol: as §1

Records with an inconclusive call do not appear. Values without a mark were called inactive. Calls of active or inactive are those of the source. Calls come from the whole dose curve; as a rule, active = well fitted cell-killing curve with a large enough effect; inconclusive = small, poorly fitted or top-dose-only effect, or effect the other way; inactive = no such curve, though single readings can be large or run the other way.
Potency is the fitted concentration of half-maximal effect.

For the compound `CC(=O)NC(C)c1ccc(Oc2ccc(OC(C)C)cc2)cc1` (stereo not drawn), the Potency is 18.7 µM (active) in test [1]; 2.35 µM (active) in [2]; 16.6 µM (active) in test [3]; 1.48 µM (active) in test [4]; 16.6 µM (active) in test [6]; 16.6 µM (active) in test [7]. The values for the Potency in test [8] and in test [9] were 16.6 µM (active) and 8.33 µM (active), respectively. For the same compound, in [5], the Potency entry was “inactive”.

On to `O=C1[C@H](Cc2ccc(O)cc2)N2C(=O)CCN(C(=O)NCc3ccccc3)[C@H]2CN1Cc1cccc2ccccc12`, for which the Potency in [1] was 9.35 µM (active); in [3], 4.18 µM (active); in test [4], 8.33 µM (active); in test [10] it was 6.62 µM (active); in test [7], 4.69 µM (active); in test [11] it was 1.66 µM (active).

For the compound `O=c1[nH]c(-c2ccc(C(F)(F)F)cc2)nc2c1CSCC2`, the Potency entry in [1], in test [12], in [6], in [9], in [11] and in test [13] was “inactive” each time. Also, the Potency in [3] was 5.26 µM (active); in test [5], 18.7 µM (active).

For `Cc1c(CCOc2ccc(C(=O)O)cc2)c2cc(Cl)ccc2n1C(c1ccccc1)c1ccccc1`, the Potency in test [1] was 23.5 µM (active). The Potency result in [2], in test [14], in test [6], in [7] and in test [11] was “inactive” each time. Also, in test [10], the viability was 110%.

With `CCOc1cc(N2CCC(O)CC2)ccc1Nc1ncc2c(n1)N(C)c1ccccc1C(=O)N2C`, the Potency was 16.6 µM (active) in [1]; 10.5 µM (active) in test [15]; 6.62 µM (active) in test [2]; 14.8 µM (active) in [3]; 2.96 µM (active) in test [4]; 11.8 µM (active) in test [10]. Besides, the Potency in test [6] was 5.9 µM (active); in test [16], 2.09 µM (active); in [7] it was 3.72 µM (active); in test [17], 20.9 µM (active); in [9], 13.2 µM (active); in test [11] it was 3.32 µM (active). Further, the Potency in test [13] was 4.69 µM (active).

Consider `CN(C)C(=O)c1ccc(S(=O)(=O)c2ccc(NC(=O)[C@@](C)(O)C(F)(F)F)c(Cl)c2)cc1`, for which the Potency in test [12] was 10.5 µM (active); in test [2] it was 11.8 µM (active); in [3] it was 20.9 µM (active); in test [6] it was 3.32 µM (active). The Potency entry in [4], in [5], in [17], in [9] and in test [13] was “inactive” throughout. In addition, in test [10], the viability was 99.9%.

As to `Cc1ccnc(NS(=O)(=O)c2ccc(NC(=O)Nc3ccc(S(=O)(=O)Nc4nccc(C)n4)cc3)cc2)n1`, the Potency entry in test [1] and in [15] was “inactive” each time. The Potency is 23.5 µM (active) in test [2]; 18.7 µM (active) in test [4]; 4.18 µM (active) in test [14]; 2.64 µM (active) in test [16]; 4.69 µM (active) in test [8].

Consider `C[C@]1(c2nc3c(C(N)=O)cccc3[nH]2)CCCN1`, for which the Potency entry in test [1], in test [4] and in [9] was “inactive” each time. Also, the Potency in [2] was 5.26 µM (active).

Take `Cc1[nH]c(=O)c(C#N)cc1-c1ccncc1`: the Potency result in [1], in [15], in test [17], in test [9] and in [11] was “inactive” throughout. Besides, the Potency in [4] is 16.6 µM (active); in test [14], 5.9 µM (active); in test [7] it was 11.8 µM (active); in test [8], 7.43 µM (active); in test [13], 11.8 µM (active). Besides, the viability in [10] is 106%.

As to `COc1ccc2c3n(c(=NC(=O)c4cccnc4)nc2c1OC)CCN3`, the Potency was 5.9 µM (active) in [1]; 0.0743 µM (active) in test [2]; 3.72 µM (active) in test [3]; 16.6 µM (active) in test [4]; 0.148 µM (active) in test [10]; 0.59 µM (active) in test [14]. For the same compound, the Potency in test [16] is 1.48 µM (active); in [18] it was 3.32 µM (active); in test [7] it was 11.8 µM (active).

For `C#Cc1cccc(Nc2ncnc3cc(OCCOC)c(OCCOC)cc23)c1`, the Potency in [12] was 1.48 µM (active); in [15] it was 11.8 µM (active); in test [2] it was 0.833 µM (active); in [3], 5.9 µM (active); in [5], 13.2 µM (active); in [14] it was 0.0833 µM (active). Also, the Potency in [18] was 4.18 µM (active); in [13] it was 0.833 µM (active). In addition, in [9], the Potency entry was “inactive”.

In the case of `Cc1c(CN2CCN(C(=O)C(C)C)CC2)sc2c(N3CCOCC3)nc(-c3cnc(N)nc3)nc12`, the Potency is 0.0209 µM (active) in [12]; 0.0296 µM (active) in [15]; 1.66 µM (active) in test [2]; 0.0743 µM (active) in test [3]; 0.118 µM (active) in [4]; 0.148 µM (active) in [10]. Further, the Potency in test [5] is 0.372 µM (active); in [6], 0.0662 µM (active); in test [16] it was 0.105 µM (active); in [18], 0.0526 µM (active); in test [7], 0.0662 µM (active); in test [8] it was 0.235 µM (active). For the same compound, the Potency in [17] is 0.0296 µM (active); in [9], 0.118 µM (active); in [13] it was 0.0372 µM (active).

Usually viability stands for a read-out of living cells in per cent, often relative to untreated cells.

The values above are taken from PubChem BioAssay (NCATS).
